# Measured values: PubChem BioAssay (NCI)
# This is part of a sample that, as a whole, favours compounds with a hit. Of some 83,000 tested, about 20% had one in any assay.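 48-hour exposure, single concentration, 96-well plates; percent growth endpoint where 0 means no net growth. Active: below 10.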 Unmarked numbers belong to inactive results. Calls of active or inactive are those of the source.
# Experiments:
# Experiment in all cases: NCI-60 one-dose screen, 48 h (100 = growth as untreated, 0 = no growth, -100 = all killed)
# [1] = system: COLO 205 colon; conditions: 10 µM
# [2] = system: MDA-MB-231 breast; conditions: 10 µM unless noted
# [3] = system: RXF 393 renal; conditions: 10 µM unless noted
# [4] = system: SK-MEL-5 melanoma; conditions: 10 µM unless noted
# [5] = system: LOX IMVI melanoma; conditions: 10 µM unless noted
# [6] = system: UO-31 renal; conditions: 10 µM unless noted
# [7] = system: ACHN renal; conditions: 10 µM unless noted
# [8] = system: CAKI-1 renal; conditions: 10 µM unless noted
# [9] = system: A498 renal; conditions: 10 µM unless noted
# [10] = system: CCRF-CEM leukemia; conditions: 10 µM unless noted
# [11] = system: MOLT-4 leukemia; conditions: 10 µM
# [12] = system: OVCAR-5 ovarian; conditions: 10 µM unless noted
# [13] = system: OVCAR-4 ovarian; conditions: 10 µM unless noted
# [14] = system: IGROV1 ovarian; conditions: 10 µM
# [15] = system: MDA-MB-435 melanoma; conditions: 10 µM unless noted
# [16] = system: A549/ATCC NSCLC; conditions: 10 µM unless noted
# [17] = system: MALME-3M melanoma; conditions: 10 µM unless noted
# [18] = system: UACC-257 melanoma; conditions: 10 µM unless noted
# [19] = system: HT29 colon; conditions: 10 µM unless noted
# [20] = system: SK-MEL-2 melanoma; conditions: 10 µM unless noted
SMILES,growth [1],growth [2],growth [3],growth [4],growth [5],growth [6],growth [7],growth [8],growth [9],growth [10],growth [11],growth [12],growth [13],growth [14],growth [15],growth [16],growth [17],growth [18],growth [19],growth [20]
C[C@]12C[C@H](O)[C@H]3[C@@H](CCC4=CC(=O)CC[C@@]43C)[C@@H]1CC[C@@H]2O,99.8%,103%,109%,100%,96%,77.7%,101%,88%,116%,97.3%,103%,105%,104%,105%,101%,–,–,–,–,–
CCCCOC(=O)c1ccccc1C(=O)O.CCCCOC(=O)c1ccccc1C(=O)O.[Cu+2],101%,124%,116%,98%,89.4%,96.5%,112%,113%,105%,108%,96.8%,126%,101%,122%,105%,103%,83.3%,110%,107%,117%
C=C=[CH][Sn]([c]1ccccc1)([c]1ccccc1)[c]1ccccc1,-84.2% (active),-53.3% (active),-83.5% (active),-81.5% (active),-77.2% (active),-84.3% (active),-49.4% (active),-40.4% (active),–,-0.102% (active),–,-60.3% (active),-40.2% (active),-22.2% (active),-59.5% (active),-58.7% (active),-36.6% (active),-37.2% (active),-72.1% (active),-30.6% (active)
CCC(C)(C)O,110%,97.4%,111%,101%,108%,93.8%,103%,93.6%,83.1%,6.63% (active),121%,90.1%,111%,117%,92.3%,108%,110%,119%,109%,–
Oc1c(Br)cc(Br)cc1Br.[Cu+2],108%,111%,109%,102%,89%,81.2%,105%,104%,106%,101%,92.1%,120%,87.4%,105%,105%,98%,86.4%,101%,104%,95.3%
COc1ccc2c(c1)NC1=C(C(=O)OC1)C2c1cc(OC)c(OC)c(OC)c1 (stereo not given),-48.5% (active),6.08% (active),36.7%,-49.1% (active),11.9%,47.2%,31.1%,25.4%,-13.7% (active),6.76% (active),5.82% (active),36.1%,37%,12%,-35.5% (active),15.6%,21.7%,62.4%,1.35% (active),15.7%
C[CH2][Sn]([CH2]C)([CH2]C)[NH]S(=O)(=O)c1ccc(C)cc1,128%,107%,123%,110%,92.3%,86.9%,–,88.6%,68%,108%,101%,114%,103%,111%,102%,102%,110%,105%,116%,119%
Nc1nc(N)c(-c2ccc(Cl)c(Cl)c2)c(/C=C/c2ccc(S(=O)(=O)F)cc2)n1,98.1%,104%,90.6%,84.6%,69.1%,74.7%,67.8%,84.4%,87.7%,58.7%,76.8%,80.8%,100%,89.3%,87.5%,81.3%,86.9%,76.3%,59.4%,86.3%
COc1c(O)c2c3c(c1OC)-c1ccccc1CC3N(C)CC2 (stereo not given),–,96.3%,133%,108%,99.3%,89.9%,105%,94.3%,116%,98.7%,83.6%,109%,120%,96.8%,104%,103%,105%,103%,110%,–
Oc1ccccc1OB(Oc1ccccc1O)N(CCCl)CCCl,98.4%,71%,94.9%,89.9%,89.4%,51.9%,86.1%,80.4%,88.6%,18.4%,57.6%,102%,96.8%,52.4%,87.4%,67%,89.9%,84.4%,85.9%,104%
C[CH2][Pb]([CH2]C)([CH2]C)[O]C(=O)c1ccc(N)cc1,92.5%,88.7%,34.2%,39%,68.5%,52.1%,70.7%,65.5%,60.3%,–,60.5%,85.1%,57%,61.9%,-72.9% (active),–,40.3%,–,79.8%,39.3%
CC12CC[C@H](O)C=C1/C(=N/O)CC1C2CCC2(C)C1CC[C@@H]2O (stereo not given in full),115%,108%,104%,103%,94.3%,66.2%,95.5%,84%,–,–,–,96.2%,–,94.4%,90.7%,103%,80.3%,111%,98%,99.2%
CC(=O)O[C@@H]1C2=C(C)C3(CC3)[C@@](C)(O)C(=O)C2=C[C@@]1(C)CO,–,-2.64% (active),-89.6% (active),-86.1% (active),-25.2% (active),-51% (active),-6.63% (active),3.26% (active),–,10.9%,5.2% (active),4.7% (active),–,3.81% (active),-85% (active),6.08% (active),-69.7% (active),-34.7% (active),5.12% (active),-42.2% (active)
C=CCN1C(=O)C(CC)(CCC(C)C)C(=O)NC1=S (stereo not given),108%,108%,107%,105%,109%,86.4%,110%,97.7%,112%,86.3%,96.6%,112%,106%,108%,101%,98.7%,96.1%,89.5%,103%,117%
COc1cc(C2CC(=O)Nc3nc(N)[se]c32)cc(OC)c1OC (stereo not given),107%,101%,116%,99%,105%,99.9%,103%,113%,82.8%,96%,82.7%,93.4%,105%,62%,105%,45.7%,105%,99.6%,89.5%,89.2%
NC(Cc1ccc2c(c1)OCO2)c1ccc2c(c1)OCO2 (stereo not given),99.9%,107%,–,103%,99.8%,100%,108%,95.2%,92.1%,98.2%,107%,109%,101%,–,–,104%,–,103%,102%,107%
CC1(C)N=C(N)N=C(N)N1c1ccc(OCCCCNC(=O)c2ccc(S(=O)(=O)F)cc2)c(Cl)c1,61.7%,105%,76.3%,51.4%,25.7%,77%,96.9%,99.2%,105%,31%,57.9%,56.2%,107%,33.7%,30.6%,51%,71.3%,54.7%,27.6%,82.4%
